Values joined by “and” are separate entries in the source; they are usually repeats but may differ in a detail not shown here. Equal entries are not always repeated. Out of some 350,000 compounds screened, about 1,900 (0.54%) were called active. The list comes from a sample in which actives are over-represented; it also holds similar structures and randomly drawn compounds. Unmarked numbers belong to inactive results.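 Rule for the calls: active = mean inhibition across replicates at least about 35%, with every replicate also reaching that limit (limit read from the data); inconclusive = only one of the two criteria met; inactive = neither criterion met.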

Chain of Caspase-6 (Homo sapiens) (P55212 24-179 limits assumed): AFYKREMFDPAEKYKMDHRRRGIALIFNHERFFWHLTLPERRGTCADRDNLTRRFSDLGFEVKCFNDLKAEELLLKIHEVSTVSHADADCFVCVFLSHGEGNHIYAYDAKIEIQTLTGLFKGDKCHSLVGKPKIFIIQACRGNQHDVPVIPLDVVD
Chain of Caspase-6 (Homo sapiens) (P55212 194-293 limits assumed): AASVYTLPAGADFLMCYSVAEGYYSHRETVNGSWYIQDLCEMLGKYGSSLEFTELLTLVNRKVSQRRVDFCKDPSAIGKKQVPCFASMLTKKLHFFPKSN

The experiment concerns the target Caspase-6 (Homo sapiens) (UniProt P55212). Put plainly: human caspase-6 inhibitors, primary screen, biochemical, VEID-R110 fluorescence, single point, set 2 (AID 686996).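 Note: 0% = median of neutral control wells and 100% = no fluorescence left.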 The settings on record: purified caspase-6, Z-VEID-R110 cleavage fluorescence; at 12.5 µM; hits give high values.
Broadly, the inhibition is the drop in the measured response relative to a control, in per cent. Turning to `CCOC(=O)[C@]12Cc3ccccc3[C@H]1N(C1CCCCC1)C(=O)c1cc(OC)ccc12`, the inhibition was 1.66%. The result for `COc1cccc(N2C(=O)NC(=O)/C(=C\c3ccc([N+](=O)[O-])s3)C2=O)c1` reads 46% (active); that for `COC(=O)[C@H]1[C@H](CO)[C@H]2Cn3c(cccc3=O)[C@H]2N1CC1CC1`, 1.75%. The result for `CC(C)CN1Cc2cc(N3CCCCC3)ccc2-n2nncc2C1` reads -0.486%; that for `c1cc2c(c(NC3=NCCCS3)c1)CCCC2`, -1.96%. The result for `O=C(O)COc1ccccc1/C=C1\C(=O)NC(=O)N(CCC2=CCCCC2)C1=O` reads 9.11%; that for `O=C1NC(=O)N(Cc2ccco2)C(=O)/C1=C\c1ccc(-c2ccc(F)cc2)o1`, 73.9% (active). In the case of `CCOC(=O)c1cccc(C2=C(CNC(=O)c3ccncc3)[C@H]3CC[C@@H](C2)N3Cc2ccccc2)c1`, the inhibition was 0.927%.

With `O=C(Cc1ccccn1)N1CCCCN2[C@@H](CO)[C@@H](c3ccc(C#Cc4ccccc4)cc3)[C@@H]2C1`, the inhibition was -4%. With `Cc1c(C(=O)O)cccc1-n1c(C)cc(/C=C2\C(=O)NC(=O)N(c3ccc4c(c3)OCO4)C2=O)c1C` the figure was 26.5%; with `Cc1ccccc1N1C(=O)NC(=O)/C(=C\c2cc(C)n(C)c2C)C1=O`, 3.93%.

With `COc1cc(OC)cc(C(=O)NCCN2CCC3(CC2)C(=O)NCN3c2ccccc2)c1`, the inhibition is -14.3%. With `COc1ccc(CN2C(=O)NC(=O)/C(=C\c3ccc(OC)c(OC)c3OC)C2=O)cc1` the figure was 4.46%; with `Brc1ccc2c(c1)CNCc1cnnn1-2`, -1.24%.

Turning to `COC(=O)[C@@H]1[C@@H](CO)[C@@H]2Cn3c(ccc(-c4cccc(C(=O)N(C)C)c4)c3=O)[C@H]1N2C(=O)NC(C)C`, the inhibition is 0.335%. With `COC(=O)C1=C(c2ccccc2)C[C@@H]2CC[C@H]1N2C(=O)NCc1ccco1`, the inhibition was 2.09%.

As to `COC1C(O)C(C)OC(OC2CCC3(C=O)C(CCC4C3CCC3(C)C(C5=CC(=O)OC5)CCC43O)C2)C1O` (stereo not given), the inhibition is 0.09%. The result for `CCOC(=O)[C@@H]1[C@@H]2NC(=O)N[C@@]1(C)Oc1ccccc12` reads 1.71% and -2.72%; that for `Cc1ccc(-n2c(C)cc(/C=C3\C(=O)NC(=O)N(C)C3=O)c2C)cc1C`, 12.1%; that for `COC(=O)C1=C(c2ccc(C(C)=O)cc2)C[C@@H]2CC[C@H]1N2C(=O)NCCNC(C)=O`, 35.3% (active). As to `O=C(Cc1ccccn1)N1CCCCN2[C@H](C1)[C@H](c1ccc(-c3ccccc3F)cc1)[C@@H]2CO`, the inhibition is 1.27%.

Turning to `COC(=O)[C@H]1[C@H](CO)[C@H]2Cn3c(ccc(C4=CCCC4)c3=O)[C@@H]1N2C(=O)CC1CC1`, the inhibition is 2.1%. The result for `Cc1cc(/C=C2/C(=O)NC(=O)N(Cc3ccco3)C2=O)c(C)n1-c1ccc(C(=O)O)cc1` reads 50.7% (active); that for `COc1ccc(N2C(=O)/C(=C/c3ccco3)C(=O)NC2=S)cc1`, -1.07%. The result for `COc1cccc(N2C(=O)NC(=O)/C(=C\c3cn(C)c4ccccc34)C2=O)c1` reads 4.46%.

Take `O=C1NC(=O)N(c2ccccc2)C(=O)/C1=C/c1ccc([N+](=O)[O-])s1`: the inhibition was 49.9% (active). In the case of `O=C1NC(=O)N(Cc2ccco2)C(=O)/C1=C\c1cccn1CCOc1ccccc1`, the inhibition is 61.1% (active). The result for `COC(=O)C1=C(c2ccc3ccccc3c2)C[C@@H]2CC[C@H]1N2C(=O)NCCO` reads -0.313%. With `O=C1NC(=O)N(CCc2ccc(F)cc2)C(=O)/C1=C/C=C/c1ccccc1` the figure was -1.88%.

Regarding `O=C1NCN(c2ccccc2)C12CCN(C(c1cccs1)c1nnnn1C1CCCCC1)CC2` (stereo not given), the inhibition was 0.584%.

For the origin of these results see PubChem BioAssay AID686996 (Broad Institute, 2013).
